This is one part of a sample in which hits are shown more often than they occur.
TTR transcr act = activators of transthyretin transcription | SH-SY5Y TTR promoter Gaussia luciferase, luminescence; 100% = recombinant luciferase protein wells | activation, % at 16.7 µM | actives 1.3% (n = 92,000);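 active = activation above the mean of all tested compounds plus 3 SD, cut at about 9.5% in these data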;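 also: cells exposed to compounds for one day before reading; 0% = median of all test compound wells on the plate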
TTR inh HuH7 = HuH7 TTR transcription inhibition, counter-screen. AID 1117279. actives 4% (n = 1,100). inhibition, % at 16.7 µM. shares compounds with TTR transcr act. HuH7 TTR promoter-Gaussia luciferase reporter, luminescence;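 active = average inhibition above the solvent-only control wells' mean plus 3 SD, cut at about 15% in these data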;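 also: 0% = cells with DMSO only and 100% = cells with inhibitor control FD; inhibitors lower well luminescence so higher value means more inhibition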
TTR up confirm = human TTR transcription activation, confirmation; shares compounds with TTR transcr act; SHSY5Y TTR promoter Gaussia luciferase, luminescence; 100% = purified Lucia enzyme wells, no cells; 1,100 tested, under 10 active; activation, % at 16.7 µM;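 active = mean activation above a set limit taken from the earlier primary screen, cut at about 11% in these data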;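 also: 0% = DMSO-treated cells and 100% = recombinant Lucia luciferase without cells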
Active calls of the source: *.

SMILES	TTR transcr act	others
Cc1cccc(C(=O)NCCc2n[nH]c(=S)n2C)c1	-0.5
CN(C)[C@@H]1CCN(c2cccc3c2S(=O)(=O)N2CC[C@H](C2)O3)C1	0.0
Cc1ccc2c(n1)sc1c(-c3ccccc3)c(C#N)c(N)nc12	0.4
COc1ccc(CNC(=O)OC2CC3CC2[C@H]2CCCCN2C3)cc1 (some centres undefined)	-0.6
CN(CC(=O)Nc1cccc(F)c1)CC(=O)N(C)CC(=O)Nc1ccccc1Br	-2.0
COC(=O)C[C@H]1CC[C@@H]2[C@@H](COc3ccc(NS(=O)(=O)c4ccccc4Cl)cc3C(=O)N2C)O1	-1.5
COCCNC(=O)c1c(N)[nH]c(C(=O)c2ccc(Br)cc2)c1-c1c(OC)ccc2ccccc12	-0.3
N/C(=N\OC(=O)c1ccccc1)c1cccnc1	10.2*	TTR inh HuH7=-11.0;TTR up confirm=1.9
Cc1ccc(NC(=O)c2scc3c2CCCC3)cc1	22.0*	TTR inh HuH7=10.2;TTR up confirm=-1.8
COC(=O)[C@]12C[C@H](CC(=O)NCCc3ccccc3OC)C(=O)N(Cc3cccc4ccccc34)C1=C[C@H](C1CCCC1)O[C@@H]2C	-1.2
CCCCOc1ncnc2c1[nH]c1ccc(OC)cc12	3.1
N#Cc1ccc(C(=O)Oc2coc(CSc3ncccn3)cc2=O)cc1	1.6
CSC1=NCCN1C(=O)Cc1ccc(-c2ccccc2)cc1	-1.2
CNC(=S)N(Cc1ccco1)Cc1cc2cc3c(cc2[nH]c1=O)OCCO3	-2.2
Cn1c(CNC(=O)c2cccs2)n[nH]c1=S	-0.1
O=C(CNS(=O)(=O)c1ccc(C(=O)N2CCOCC2)cc1)N1CCOCC1	1.4
O=C(NC1CCC1)O[C@H]1CC[C@@]23CCCN2C(=O)CCC[C@H]3C1	-1.8
Cc1cc2nc(-c3ccc(F)cc3)c(Cc3ccccc3)n2c(C)c1Br	0.0
CCOc1ccc(/C=C2/C(=N)N3OC(C)=CC3=NC2=O)cc1OC	9.9*	TTR inh HuH7=-9.2;TTR up confirm=-0.2
COc1cccc(C(C)(O)c2nc(-c3cccc(C(=O)O)c3)cs2)c1 (centres undefined)	1.5
Cc1ccc(Cc2c(-c3ccccc3)nc3cc(C)c(Br)c(C)n23)cc1	11.7*	TTR inh HuH7=-9.8;TTR up confirm=-0.5
COc1ccc(C)c(NC(=O)[C@@H]2CCCN2S(=O)(=O)c2cccc3cccnc23)c1	-0.2
O=C1CCC[C@H]2C[C@H](NCc3ccc(Cl)c(Cl)c3)CC[C@]23CCCN13	-0.5
Cn1c(=O)cc(OCCCC(=O)Nc2cc(-c3ccncc3)ccn2)c2ccccc21	1.0
COC(=O)c1ccc[n+](CC(=O)Nc2ccc(OC(F)F)cc2)c1	6.6
SMILES	TTR transcr act	others
CCCCNS(=O)(=O)CC1NCCc2ccccc21 (centres undefined)	-0.8
COc1cc(OC)c2ccc(=O)oc2c1C(CC(=O)N1CCOCC1)c1ccc2c(c1)OCO2 (centres undefined)	14.4*	TTR inh HuH7=-0.1;TTR up confirm=-1.2
CCOc1ccc(CCNC(=O)C2CCCCC2)cc1OCC	-0.7
COC(=O)[C@@]12CCCCC=C1N(CCc1ccc(Cl)cc1)C(=O)[C@H]2CC(=O)NCCc1ccccc1OC	-0.8
O=C(COC(=O)c1ccc(Cl)nc1)Nc1ccc(S(=O)(=O)N2CCCC2)cc1	20.0*	TTR inh HuH7=-0.6;TTR up confirm=-0.8
Cn1c(SCCN2CCCCC2)nnc1-c1ccccc1Br	14.0*	TTR inh HuH7=-7.4;TTR up confirm=-0.3
CCCC1CCC2(CCCN2CCOC(=S)Nc2ccccc2)CC1 (centres undefined)	-2.6
COc1ccc(CN(C)C[C@H]2Oc3c(NC(=O)Nc4ccccc4)cccc3C(=O)N([C@H](C)CO)C[C@@H]2C)cc1	-3.3
COc1ccc(CN2CN3CCc4ccccc4C3CS2(=O)=O)cc1 (centres undefined)	-1.6
C=CCC[C@@H](Cc1ccc(F)cc1)C(=O)OC[C@@H]1CCCN1C(=O)[C@H](CC=C)CC(=O)N[C@H](CO)Cc1ccccc1	16.8*	TTR inh HuH7=0.0;TTR up confirm=-1.6
CCOc1cc(NC(=O)c2ccco2)c(OCC)cc1NC(=O)CCc1ccccc1OC	-1.5
COc1ccc(C2/C(=C(/O)c3ccc(F)cc3)C(=O)C(=O)N2CCCN(C)C)cc1 (centres undefined)	12.2*	TTR inh HuH7=-11.2;TTR up confirm=0.8
COc1ccc(CN2C(=O)[C@@](O)(c3cccn3C)c3cc(F)ccc32)cc1	0.9
C/C(=N/NC(=O)Cc1cccn1C)c1ccccc1	-0.4
OCCNc1c2ccccc2nc2ccccc12	15.6*	TTR inh HuH7=-48.4;TTR up confirm=15.2*
Cc1ccc(NC(=O)CSCC(=O)N(C)CC(=O)Nc2cccc(F)c2)cc1	-0.5
O=C(O)c1ccccc1SC1CC(=O)N(c2cccc3ccccc23)C1=O (centres undefined)	0.7
Cc1ccc(Cc2c(-c3cccc(Cl)c3)nc3cc(C)c(Br)c(C)n23)cc1	0.5
C[C@H]1[C@@H](NS(=O)(=O)c2ccccc2[N+](=O)[O-])CC[C@@]23CCCN2C(=O)CCC[C@@H]13	-0.8
CCOc1ccccc1NC(=O)CCCCCN1C(=O)[C@@H]2Cc3ccccc3CN2C1=O	-0.2
COP(N)(=O)C(CC(C)C)NC(=O)OCc1ccccc1 (centres undefined)	-0.1
COc1ccc(CN2CCN(S(=O)(=O)c3ccccc3)CC2)c(OC)c1	2.2
C[C@H]1[C@H](NC(=O)c2ccc(Cl)cc2)CC[C@@]23CCCN2C(=O)CCC[C@@H]13	-0.3
CN(C)[C@H]1CCN(c2cccc3c2S(=O)(=O)N(C2CC2)CCCO3)C1	1.7
CC(C)C[C@H](NC(C)(C)C(=O)NC1CCCCC1)C(=O)NCC(c1ccccc1)c1ccccc1	-1.2
SMILES	TTR transcr act	others
COC(=O)[C@]12C[C@H](CC(=O)NCCc3ccccc3OC)C(=O)N(Cc3ccco3)C1=C[C@H](C1CCCC1)O[C@@H]2C	2.7
Cc1cc(NC(=O)CCCn2nc([N+](=O)[O-])cc2C)no1	2.5
O=C(O)Cc1ccc2c(c1)Cc1cccnc1O2	-0.6
COc1ccc(-c2cc(=O)c3c(C)cc(O)cc3o2)cc1	-2.2
CCn1c(=O)cc(OCC(=O)NCCc2ccc(OC)c(OC)c2)c2ccccc21	0.8
O=C(COC(=O)COc1ccccc1)Nc1ccc2c(c1)OCCO2	-1.4
O=C(CCCCCN1C(=O)[C@@H]2Cc3ccccc3CN2C1=O)Nc1ccccc1F	11.1*	TTR inh HuH7=-12.7;TTR up confirm=-0.6
COc1ccc(N=C2SCC(=O)N2Cc2ccccc2)cc1	-1.1
COc1cccc(NC(=O)Nc2c(-c3ccc(C)cc3)nc3ncccn23)c1	0.0
Nc1ncnc2c1ncn2C1OC(CO)C(O)C1O (centres undefined)	3.7
COC(=O)[C@]12C[C@H](CC(=O)N3CCC(c4ccccc4)CC3)C(=O)N(Cc3cccc4ccccc34)C1=C[C@H](C(C)C)O[C@@H]2C1CC1	-1.1
CCCCNC(=O)O[C@H]1CC[C@@]23CCCN2C(=O)CCC[C@H]3[C@H]1C	-0.5
Cc1ccc2nc(-c3sc4nc(C)ccc4c3N)[nH]c2c1	-2.5
Cc1ccc(-c2nnc(NC(=O)COc3ccc(F)cc3Cl)o2)cc1C	-0.9
COc1ccccc1NC(=O)OC1CC2CC1[C@H]1CCCCN1[C@H]2C (some centres undefined)	0.8
CCOC(=O)[C@@H]1[C@H]2COc3ccc(Br)cc3[C@@H]2N2C(=O)N(c3ccc(F)cc3)C(=O)[C@@]12C	15.9*	TTR inh HuH7=-34.1;TTR up confirm=-0.2

Bioassay records from PubChem.
